Measured values published in PubChem BioAssay AID1159580 (chemical genetic matrix, 2015).
Where “and” joins values, the source holds several entries; their conditions need not be identical. Equal entries are not always repeated. The campaign covered roughly 5,500 compounds. About 2,000 (36%) were called active. About 18% were inconclusive and are not listed. No stated cut-off is given here; in the data, active means normalized growth mostly below about 0.91 (no sharp cut-off); inconclusive means no clear call, values can overlap the other calls; inactive means mostly above about 0.92. This is one part of the list.

Assay: chemical genetic growth profiling, strain panel (AID 1159580);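 further: tested at 20 µM; growth read once vehicle control cultures reached saturation at 30 °C; 1 = growth at the plate median or of vehicle wells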
Conditions: S. cerevisiae deletion strains, growth OD
[1] = locus YHR030C, strain SLT2, stronger effect = lower value
[2] = locus YHR079C, strain IRE1, stronger effect = lower value
[3] = locus YJL095W, strain BCK1, stronger effect = lower value
[4] = locus YJR066W, strain TOR1, stronger effect = lower value
[5] = locus YLR113W, strain HOG1, stronger effect = lower value
[6] = locus YMR263W, strain SAP30, stronger effect = lower value
[7] = locus YMR307W, strain GAS1, stronger effect = lower value
[8] = locus YNL183C, strain NPR1, stronger effect = lower value
[9] = locus YOR231W, strain MKK1, stronger effect = lower value
[10] = locus YPL241C, strain CIN2, stronger effect = lower value
[11] = locus YPL256C, strain CLN2, stronger effect = lower value

Measured: normalized growth

NCCCNCCCCNCCCN
inactive: locus YAL040C, strain CLN3, stronger effect = lower value 0.997 | locus YCL061C, strain MRC1 (second series), stronger effect = lower value 1.01 | locus YDR363W, strain ESC2, stronger effect = lower value 1.02 | locus YER002W, strain NOP16, stronger effect = lower value 1.02 | locus YGR078C, strain PAC10, stronger effect = lower value 1.01 | [1] 1.01 | [2] 0.994 | [3] 0.98 | [4] 0.925 | [5] 0.975 | [6] 0.995 | [7] 1.01 | locus YNL128W, strain TEP1, stronger effect = lower value 0.962 | locus YNL175C, strain NOP13, stronger effect = lower value 0.978 | [8] 0.93 | locus YNL197C, strain WHI3, stronger effect = lower value 0.992 | locus YNL224C, strain SQS1, stronger effect = lower value 0.986 | locus YOR083W, strain WHI5 (second series), stronger effect = lower value 0.994 | [9] 0.999 | [10] 1 | [11] 1.02

CC(C)=CC1C(C(=O)O)C1(C)C (stereo not given)
inactive: locus YAL013W, strain DEP1, stronger effect = lower value 0.988 | locus YAL021C, strain ccr4, stronger effect = lower value 0.989 | locus YAL026C, strain drs2, stronger effect = lower value 0.962 | locus YAL030W, strain snc1, stronger effect = lower value 0.976 | locus YBL061C, strain skt5, stronger effect = lower value 0.963 | locus YBR009C, strain hhf1, stronger effect = lower value 0.939 | locus YBR021W, strain FUR4, stronger effect = lower value 1.03 | locus YBR023C, strain chs3, stronger effect = lower value 0.966 | locus YBR171W, strain sec66, stronger effect = lower value 0.96 | locus YBR229C, strain ROT2, stronger effect = lower value 0.996 | locus YBR231C, strain swc5, stronger effect = lower value 0.985 | locus YBR279W, strain paf1, stronger effect = lower value 0.976 | locus YCL011C, strain gbp2, stronger effect = lower value 0.962 | locus YCL016C, strain dcc1, stronger effect = lower value 0.987 | locus YCL029C, strain bik1, stronger effect = lower value 0.981 | locus YCL061C, strain MRC1, stronger effect = lower value 0.987 | locus YCL069W, strain vba3, stronger effect = lower value 0.972 | locus YCR088W, strain abp1, stronger effect = lower value 0.983 | locus YDL005C, strain med2, stronger effect = lower value 0.976 | locus YDL035C, strain GPR1, stronger effect = lower value 0.998 | locus YDL040C, strain nat1, stronger effect = lower value 0.965 | locus YDL074C, strain BRE1, stronger effect = lower value 1.01 | locus YDL101C, strain DUN1, stronger effect = lower value 1.02 | locus YDL185W, strain tfp1, stronger effect = lower value 0.954 | locus YDL192W, strain arf1, stronger effect = lower value 0.966 | locus YDR001C, strain nth1, stronger effect = lower value 0.962 | locus YDR069C, strain doa4, stronger effect = lower value 0.967 | locus YDR101C, strain arx1, stronger effect = lower value 0.979 | locus YDR137W, strain rgp1, stronger effect = lower value 0.97 | locus YDR150W, strain NUM1, stronger effect = lower value 0.983 | locus YDR159W, strain sac3, stronger effect = lower value 0.959 | locus YDR162C, strain NBP2, stronger effect = lower value 1.08 | locus YDR195W, strain ref2 0.997 | locus YDR297W, strain sur2, stronger effect = lower value 0.979 | locus YDR318W, strain mcm21, stronger effect = lower value 0.977 | locus YDR334W, strain swr1, stronger effect = lower value 0.976 | locus YDR335W, strain msn5, stronger effect = lower value 0.977 | locus YDR388W, stronger effect = lower value 0.98 | locus YDR392W, strain spt3, stronger effect = lower value 0.883 | locus YDR502C, strain sam2, stronger effect = lower value 1.01 | locus YEL003W, strain gim4, stronger effect = lower value 0.971 | locus YEL037C, strain rad23, stronger effect = lower value 0.966 | locus YEL061C, strain CIN8 (second series), stronger effect = lower value 0.967 | locus YEL061C, strain CIN8, stronger effect = lower value 0.996 | locus YER015W, strain faa2, stronger effect = lower value 0.983 | locus YER016W, strain bim1, stronger effect = lower value 0.982 | locus YER110C, stronger effect = lower value 0.951 | locus YER111C, strain swi4, stronger effect = lower value 0.972 | locus YER155C, strain BEM2 (second series), stronger effect = lower value 0.972 | locus YER155C, strain BEM2, stronger effect = lower value 0.999 | locus YER167W, strain BCK2, stronger effect = lower value 0.997 | locus YFR010W, strain ubp6, stronger effect = lower value 0.972 | locus YGL078C, strain dbp3, stronger effect = lower value 0.991 | locus YGL086W, strain mad1, stronger effect = lower value 0.967 | locus YGL167C, strain pmr1, stronger effect = lower value 0.969 | locus YGL173C, strain kem1, stronger effect = lower value 0.959 | locus YGL227W, strain vid30, stronger effect = lower value 0.968 | locus YGL240W, strain doc1, stronger effect = lower value 0.974 | locus YGL248W, strain PDE1, stronger effect = lower value 1.04 | locus YGL253W, strain hxk2, stronger effect = lower value 0.993 | locus YGR135W, strain pre9, stronger effect = lower value 1 | locus YGR229C, strain SMI1, stronger effect = lower value 1.05 | locus YGR252W, strain gcn5, stronger effect = lower value 1.15 | locus YHR013C, strain ard1, stronger effect = lower value 0.956 | locus YHR027C, strain rpn1, stronger effect = lower value 0.973 | [1] 0.992 and 0.957 | locus YHR079C, strain IRE1 (second series), stronger effect = lower value 0.988 | [2] 0.957 | locus YHR094C, strain hxt1, stronger effect = lower value 0.968 | locus YHR129C, strain ARP1, stronger effect = lower value 0.997 | locus YHR142W, strain chs7, stronger effect = lower value 1.02 | locus YHR200W, strain rpn10, stronger effect = lower value 0.979 | locus YIL066C, strain RNR3, stronger effect = lower value 1.02 | locus YIL073C, strain SPO22, stronger effect = lower value 0.967 | locus YIL125W, strain kgd1, stronger effect = lower value 0.98 | locus YIR030C, strain dcg1, stronger effect = lower value 0.979 | locus YJL092W, strain hpr5, stronger effect = lower value 0.985 | locus YJL095W, strain BCK1 (second series), stronger effect = lower value 0.985 | [3] 1.08 and 0.996 | locus YJL115W, strain asf1, stronger effect = lower value 0.975 | locus YJL129C, strain trk1, stronger effect = lower value 0.981 | locus YJL134W, strain LCB3, stronger effect = lower value 0.99 | locus YJL154C, strain vps35, stronger effect = lower value 0.96 | locus YJL164C, strain tpk1, stronger effect = lower value 1.01 | locus YJL166W, strain qcr8, stronger effect = lower value 0.979 | locus YJL168C, strain set2, stronger effect = lower value 0.991 | locus YJL187C, strain SWE1 (second series), stronger effect = lower value 1.04 | locus YJL187C, strain SWE1, stronger effect = lower value 0.972 | locus YJR043C, strain POL32, stronger effect = lower value 1.04 | [4] 0.905 | locus YKL009W, strain mrt4, stronger effect = lower value 0.963 | locus YKL068W, stronger effect = lower value 0.988 | locus YKL085W, strain MDH1 (second series), stronger effect = lower value 0.971 | locus YKL085W, strain MDH1, stronger effect = lower value 0.971 | locus YKL160W, strain elf1, stronger effect = lower value 1.04 | locus YKL190W, strain CNB1, stronger effect = lower value 0.991 | locus YKR001C, strain vps1, stronger effect = lower value 0.973 | locus YKR026C, strain gcn3, stronger effect = lower value 0.977 | locus YKR091W, strain srl3, stronger effect = lower value 0.973 | locus YLL001W, strain dnm1, stronger effect = lower value 0.999 | locus YLL026W, stronger effect = lower value 0.982 | locus YLL041C, strain sdh2, stronger effect = lower value 0.984 | locus YLR027C, strain aat2, stronger effect = lower value 0.987 | locus YLR039C, strain RIC1, stronger effect = lower value 1.04 | locus YLR058C, strain SHM2, stronger effect = lower value 1.02 | locus YLR102C, strain apc9, stronger effect = lower value 0.957 | [5] 1.04 | locus YLR221C, strain rsa3, stronger effect = lower value 1 | locus YLR258W, strain gsy2, stronger effect = lower value 0.963 | locus YLR262C, strain YPT6 (second series), stronger effect = lower value 1 | locus YLR262C, strain YPT6, stronger effect = lower value 1.04 | locus YLR268W, strain sec22, stronger effect = lower value 0.972 | locus YLR320W, strain mms22, stronger effect = lower value 0.989 | locus YLR330W, strain CHS5, stronger effect = lower value 0.984 | locus YLR342W, strain FKS1 (second series), stronger effect = lower value 1.03 | locus YLR342W, strain FKS1, stronger effect = lower value 0.959 | locus YLR357W, strain rsc2, stronger effect = lower value 0.963 | locus YLR370C, strain arc18, stronger effect = lower value 0.976 | locus YLR371W, strain rom2, stronger effect = lower value 0.968 | locus YLR384C, strain iki3, stronger effect = lower value 0.981 | locus YLR418C, strain cdc73, stronger effect = lower value 1.02 | locus YML016C, strain PPZ1, stronger effect = lower value 0.999 | locus YML032C, strain rad52, stronger effect = lower value 1 | locus YML120C, strain ndi1, stronger effect = lower value 0.987 | locus YML124C, strain tub3, stronger effect = lower value 0.973 | locus YMR058W, strain fet3, stronger effect = lower value 0.966 | locus YMR078C, strain ctf18, stronger effect = lower value 0.975 | locus YMR125W, strain sto1, stronger effect = lower value 0.914 | locus YMR129W, stronger effect = lower value 0.965 | locus YMR205C, strain PFK2, stronger effect = lower value 0.932 | locus YMR223W, strain ubp8, stronger effect = lower value 0.988 | locus YMR231W, strain pep5, stronger effect = lower value 0.968 | [6] 1.01 | [7] 1.24 | locus YNL067W, strain RPL9B, stronger effect = lower value 1.05 | locus YNL071W, strain lat1, stronger effect = lower value 0.977 | locus YNL153C, strain GIM3, stronger effect = lower value 1.05 | [8] 0.971 | locus YNL209W, strain ssb2, stronger effect = lower value 0.977 | locus YNL233W, strain BNI4, stronger effect = lower value 1.07 | locus YNL248C, strain rpa49, stronger effect = lower value 1.01 | locus YNL250W, strain rad50, stronger effect = lower value 0.965 | locus YNL271C, strain bni1, stronger effect = lower value 0.973 | locus YNL298W, strain CLA4, stronger effect = lower value 0.99 | locus YNL307C, strain MCK1, stronger effect = lower value 0.988 | locus YNL322C, strain KRE1 (second series), stronger effect = lower value 0.973 | locus YNL322C, strain KRE1, stronger effect = lower value 0.998 | locus YNR049C, strain mso1, stronger effect = lower value 0.966 | locus YNR052C, strain pop2, stronger effect = lower value 0.972 | locus YOL006C, strain TOP1, stronger effect = lower value 1.06 | locus YOL012C, strain htz1 1.34 | locus YOL147C, strain pex11, stronger effect = lower value 0.989 | locus YOR001W, strain rrp6, stronger effect = lower value 1.01 | locus YOR061W, strain CKA2, stronger effect = lower value 1.01 | locus YOR069W, strain VPS5, stronger effect = lower value 0.992 | locus YOR070C, strain gyp1, stronger effect = lower value 0.985 | locus YOR080W, strain dia2, stronger effect = lower value 0.965 | locus YOR083W, strain WHI5, stronger effect = lower value 1.05 | locus YOR106W, strain vam3, stronger effect = lower value 1.01 | locus YOR136W, strain idh2, stronger effect = lower value 0.979 | locus YOR144C, strain elg1, stronger effect = lower value 1 | locus YOR184W, strain ser1, stronger effect = lower value 0.963 | [9] 0.954 | locus YOR265W, strain rbl2, stronger effect = lower value 0.986 | locus YOR270C, strain vph1, stronger effect = lower value 0.975 | locus YOR290C, strain snf2, stronger effect = lower value 0.925 | locus YOR316C, strain cot1, stronger effect = lower value 0.974 | locus YPL051W, strain arl3, stronger effect = lower value 1 | locus YPL055C, strain LGE1, stronger effect = lower value 1.06 | locus YPL078C, strain atp4, stronger effect = lower value 1 | locus YPL106C, strain sse1, stronger effect = lower value 0.972 | locus YPL240C, strain hsp82, stronger effect = lower value 0.997 | [10] 0.998 | [11] 0.975 | locus YPR119W, strain clb2, stronger effect = lower value 0.96 | locus YPR141C, strain kar3, stronger effect = lower value 0.969 | locus YPR163C, strain tif3, stronger effect = lower value 0.992 | locus YPR167C, strain met16, stronger effect = lower value 0.941 | strain wtn01, stronger effect = lower value 0.979
